# Source: PubChem (several laboratories)
# CYP2C19 inhib: blocks human cytochrome P450 2C19; CYP2C19 Supersomes, luciferin-H EGE luminescence, 30 min; inhibition, % at 5 µM; actives 21% (n = 96,000); AID 778;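 active = CYP2C19 inhibition above a set limit at 5 µM in the primary screen, cut at about 50% in these data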;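 also: plate controls were negative control wells for no effect and 2.5 mM tranylcypromine positive control for full effect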
# CYP2C19 act: increases human CYP2C19 enzyme activity. 96,000 tested, under 10 active. P33261. AID 1025. recombinant CYP2C19, luciferin-H EGE luminescence; hits give high values; 0 = fully inhibited enzyme, 1 = untreated enzyme. activation factor at 5 µM;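 active = activation factor of at least 2 at 5 µM in the primary screen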;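 also: 0 = wells with 2.5 mM tranylcypromine and 1 = vehicle-only wells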
# CYP2C9 inhib: human CYP2C9 inhibition. CYP2C9 Supersomes, luciferin-H conversion, luminescence. inhibition, % at 5 µM. actives 20% (n = 96,000). AID 777;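 active = blocking of liver enzyme CYP2C9 beyond about 50% at 5 µM, limit read from the data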
# Target sequence (P11712 whole entry, looked up): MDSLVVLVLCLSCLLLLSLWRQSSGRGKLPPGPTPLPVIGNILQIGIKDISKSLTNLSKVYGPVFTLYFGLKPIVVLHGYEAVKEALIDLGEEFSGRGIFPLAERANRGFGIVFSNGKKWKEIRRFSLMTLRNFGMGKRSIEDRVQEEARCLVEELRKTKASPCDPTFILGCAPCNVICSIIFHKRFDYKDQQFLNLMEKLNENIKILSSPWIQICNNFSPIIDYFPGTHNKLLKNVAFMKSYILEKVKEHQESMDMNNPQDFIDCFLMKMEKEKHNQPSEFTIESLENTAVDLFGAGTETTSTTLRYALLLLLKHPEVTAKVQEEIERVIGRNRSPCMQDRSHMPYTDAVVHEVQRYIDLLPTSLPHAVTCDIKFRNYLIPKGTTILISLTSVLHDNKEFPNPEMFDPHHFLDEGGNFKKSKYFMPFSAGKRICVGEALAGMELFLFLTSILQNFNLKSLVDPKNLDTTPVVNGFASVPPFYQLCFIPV
# CYP2C9 activ: activators of human CYP2C9; P11712; actives 1.4% (n = 96,000); recombinant CYP2C9, luciferin-H conversion, luminescence; hits give high values; factor 1 = untreated enzyme, 0 = blocked; AID 1024; activation factor at 5 µM;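 active = activation factor of 2 or more for CYP2C9 at a 5 µM dose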;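 also: 0 = sulfaphenazole-blocked wells and 1 = vehicle-only wells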
# PostGolgi yeast: growth inhibition of a yeast mutant, post-Golgi transport screen. post-Golgi transport phenotypic cell assay. inhibition, % at 10 µM. actives 0.9% (n = 98,000);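 also: yeast cells grown in 1536-well plates; yeast grown about 18 h at 30C before absorbance read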
# PostGolgi ctrl: yeast control strain growth, post-Golgi counter-screen | efflux-deficient yeast background strain, growth absorbance A615, 16 h | inhibition, % at 10 µM | actives 5% (n = 98,000) | AID 738
# Active calls of the source: *; nt = no result given. Sampled rows, rich in hits. Any-hit rate of the full collection: about 32%. Rule as the data show it, unless noted: active = inhibition above about 30%; inactive = the rest.
SMILES,CYP2C19 inhib,CYP2C19 act,CYP2C9 inhib,CYP2C9 activ,PostGolgi yeast,PostGolgi ctrl
Cc1ccccc1P(=O)(CO)c1ccccc1C,34,0.7,-5,1,-2,25
COc1cccc(-c2cc(C(F)(F)F)nc(NCc3ccco3)n2)c1,nt,nt,nt,nt,-1,33*
CCOc1ccc(C(=O)NCC(=O)OCC(=O)Nc2ccccc2OCC)cc1,37,0.6,-94,1.9,1,8
C=C(C)COc1ccc(-c2[nH]ncc2-c2ccccc2)c(O)c1,41,0.6,83*,0.2,45*,62*
C=CCOc1cccc(C2C(C(=O)c3ccc(C)o3)=C(O)C(=O)N2c2nccs2)c1 (centres undefined),47,0.5,41,0.6,-10,15
CCOC(=O)CC(=O)CSc1nc2ccccc2c(=O)n1-c1ccc(C(=O)N2CCOCC2)cc1,86*,0.1,73*,0.3,3,2
O=CN1CCN(C(C(=O)NC2CCCC2)c2ccc(Cl)cc2)CC1 (centres undefined),25,0.8,-4,1,-4,25
O=C(NCc1ccncc1)c1nnc(Cc2c(F)cccc2Cl)o1,80*,0.2,83*,0.2,3,31*
COc1cc(CNC(=O)OCC(C)C)cc(OC)c1OC,31,0.7,15,0.8,-2,20
CN(C)c1c([N+](=O)[O-])ncn1C,14,0.9,9,0.9,6,9
NC(=O)c1ccccc1N/C=C/C(=O)c1ccco1,60*,0.4,29,0.7,1,-15
Cc1ccc(N2CCN(C(=O)CCc3nc4ccccc4[nH]3)CC2)c(C)c1,84*,0.2,72*,0.3,-2,11
COc1ccc(C)cc1NC(=O)C1C2C=CC(C2)C1C(=O)O (centres undefined),-9,1.1,-11,1.1,8,-1
Cc1ccc(C(=O)Nc2c(C)cc(-c3ccc(Cl)cc3)oc2=O)cc1,-4,1,39,0.6,11,-7
Cc1nc(N)nc(-c2ccccc2O)n1,22,0.8,31,0.7,0,12
O=C(Cc1cccc2ccccc12)Nc1ccc(-c2cc3ccccc3oc2=O)cc1,-2,1,37,0.6,0,-18
CC(C)COC(=O)NCCCOC(=O)Nc1ccccc1,38,0.6,45,0.5,7,6
CCN1CCN(c2nc3c(c(=O)[nH]c(=O)n3C)n2CCSc2nc3ccccc3s2)CC1,7,0.9,37,0.6,-3,0
CN(C)c1ccc(NC(=O)CN2C(=O)CC(c3ccccc3)=Nc3ccccc32)cc1,6,0.9,72*,0.3,18,3
c1ccc(-n2ncc3c(NCc4ccccn4)ncnc32)cc1,42,0.6,70*,0.3,3,6
Cc1cc(C)c(S(=O)(=O)N(CC(=O)O)CC(=O)O)c(C)c1,-11,1.1,-1,1,-3,-5
O=C(NC1CCCC1)C(c1ccncc1)N(Cc1cccs1)C(=O)c1csnn1 (centres undefined),37,0.6,54*,0.5,5,11
Cc1cccc(N2CN=c3s/c(=C\c4ccncc4)c(=O)n3C2)c1,59*,0.4,31,0.7,10,8
CCCCc1nc(NCCNC(=O)c2ccco2)c(C#N)c2c1CSC(C)(C)C2,68*,0.3,93*,0.1,18,100*
CC(NC(=O)c1cccs1)c1ccc2c(c1)OCO2 (centres undefined),92*,0.1,76*,0.2,4,12
SMILES,CYP2C19 inhib,CYP2C19 act,CYP2C9 inhib,CYP2C9 activ,PostGolgi yeast,PostGolgi ctrl
CN(CC(=O)Nc1cccnc1)S(=O)(=O)c1ccccc1,14,0.9,19,0.8,-7,-1
CCCNC(=O)c1ccccc1NC(=O)Nc1ccccc1C,51*,0.5,24,0.8,-3,7
O=c1c(Cc2ccccc2)c(O)nc2n1CCS2,1,1,-2,1,10,-1
CC1=C(C#N)C(C(F)(F)F)(C(F)(F)F)N=C(c2ccco2)N1,82*,0.2,75*,0.3,8,3
Cc1ccc(C2(C)NC(=O)N(Cc3c(C)noc3C)C2=O)cc1 (centres undefined),53*,0.5,12,0.9,20,11
O=c1ccc(/C=C/c2ccccc2)nn1Cc1ccc(Cl)cc1Cl,27,0.7,42,0.6,-11,24
Cc1ccc(C(=O)C(OC(=O)CNS(=O)(=O)c2ccccc2)c2ccccc2)cc1 (centres undefined),33,0.7,55*,0.4,-2,-4
Cc1cccc(-n2c(Cn3nc(C)c([N+](=O)[O-])c3C)n[nH]c2=S)c1,7,0.9,-3,1,3,5
CCCCCCC1CC(CCC(=O)Nc2ccc([N+](=O)[O-])cc2)C(=O)O1 (centres undefined),23,0.8,19,0.8,-7,2
O=C(CP(=O)(CO)CO)c1ccc(Cl)cc1,-22,1.2,-19,1.2,13,7
Cn1cccc1Cc1nnc(SCC(=O)N2CCN(c3ccccc3)CC2)n1-c1ccc(F)cc1,9,0.9,12,0.9,3,2
Cc1ccc(-c2cc3nn(-c4ccccc4)c(N)c3c(=O)o2)cc1,12,0.9,16,0.8,0,3
Cc1ccc(-c2nnn(CC(=O)N(CC3CCCO3)C(C(=O)NC(C)(C)C)c3ccc(F)cc3)n2)o1 (centres undefined),nt,nt,nt,nt,-2,1
Nc1nc(-c2ccco2)c(-c2ccco2)s1,78*,0.2,77*,0.2,-10,7
O=C(COc1ccc(/C=N/NC(=O)c2cc3ccccc3o2)cc1Cl)Nc1ccccc1,-6,1.1,28,0.7,-16,-2
COc1ccc(NC(=O)NC(C(F)(F)F)C(F)(F)F)cc1,3,1,-10,1.1,-2,22
COC(=O)Cc1cc(=O)[nH]c(/N=C(\N)Nc2ccccc2)n1,0,1,-6,1.1,-4,2
Cc1ccc(S(=O)(=O)N2CCSC2c2ccco2)cc1 (centres undefined),96*,0,27,0.7,-5,-4
Cc1nc2c(sc3nc4c(cc32)COC(C)(C)C4)c(=O)o1,16,0.8,72*,0.3,1,6
Cc1ccc(OCCCN2CCCC2)c(C)c1,16,0.8,2,1,17,5
Cc1cc(=O)[nH]c(SCC(=O)c2c(N)n(C)c(=O)n(C)c2=O)n1,-19,1.2,-7,1.1,-7,3
O=C(NCc1cccnc1)c1ccc(S(=O)(=O)N2CCCCC2)cc1,61*,0.4,47,0.5,-7,1
